In experiment [1] the target is 3',5'-cyclic-AMP phosphodiesterase 4B (Homo sapiens) (UniProt Q07343). In words: qHTS Assay for Inhibitors of PDE-IV (AID 607; active means well fitted activation curve with a large enough effect in the main read-out, with a control signal flat, not every such curve was filed as active). Put shortly: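 Cell-based read-out of cAMP via a modified cyclic nucleotide-gated channel and membrane potential dye (535/590 nm) in HEK293 cells expressing PDE4 endogenously. Compounds tested up to 22.9 uM final; 100 uM RO 20-1724 reference.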
On the technique in general: qHTS replaces the single test concentration by a dilution series.

Experiment [2] is described as follows: Cell Viability - Mesenchymal (AID 546).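 Further: cells exposed to compound for 40 hours before reading.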 Put shortly: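 Human renal mesenchymal cells (glomerulus-derived), 1000 cells/well, 5 hr 37 °C pre-incubation; compound 40 hr, 37 °C; CellTiter-Glo, 20 min RT; luminescence; AC50 via Hill equation.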
The nature of experiment [3]: Cellular Toxicity (caspase-3) HepG2 (AID 654).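 Further: cells exposed to compound for 16 hours before reading.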 The essentials: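 Caspase 3/7 activation is measured as a luminescence increase (aminoluciferin substrate) after 16 h compound exposure of human hepatocarcinoma HepG2 cells. AC50 values are Hill fits, scaled between DMSO baseline and 100 uM tamoxifen stimulation.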
Experiment [4] can be described thus: Cellular Toxicity (caspase-3) Jurkat (AID 655).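 Further: cells exposed to compound for 16 h at 37 °C before reading.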 The essentials: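 Jurkat cells (5000/well) in complete medium exposed 16 h at 37 C; caspase-3/7 activity read by Caspase-Glo luminescence after 20 min at room temperature. Normalized to DMSO and 100 uM tamoxifen; AC50 from Hill fits.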
A short description of experiment [5]: Cellular Toxicity (caspase-3) HUV-EC-C (AID 656). Put shortly: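 HUV-EC-C cells (1000/well) in complete medium, compound-treated 16 h at 37 °C; caspase-3/7 activity read by Caspase-Glo 3/7 luminescence. Normalized to DMSO (basal) and 100 uM tamoxifen (100%); AC50 from Hill-equation concentration-response fits.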
Experiment [6] can be described thus: Cellular Toxicity (caspase-3) SHSY5Y (AID 657). The essentials: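 SH-SY5Y human neuroblastoma cells, 1500/well, exposed to compound for 16 hours at 37 °C in complete medium. Caspase-3/7 activity read by Caspase-Glo luminescence after 1 hr at room temperature, normalized to DMSO and 10 uM staurosporine; AC50 from Hill fit.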
Experiment [7] in a line: Cellular Toxicity (caspase-3) BJ (AID 658). The essentials:
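qHTS, BJ fibroblasts, 1000 cells/well; 5 hr preincubation, 16 hr compound, 37 °C; Caspase-Glo 3/7 reagent, 1 hr RT; luminescence. DMSO = 0%, 10 uM staurosporine = 100%. Hill-equation AC50.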

Experiment [8] is described as follows: Cellular Toxicity (caspase-3) MRC-5 (AID 659). Put shortly: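 MRC-5 fibroblasts, 1500/well; 16 h cpd, 37 °C; Caspase-Glo 3/7, 1 h RT; lumi read. Norm: DMSO = 0%, 10 uM staurosporine = 100%. Hill-fit AC50 from qHTS conc-response.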
A short description of experiment [9]: Cellular Toxicity (caspase-3) Mesangial (AID 660).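 Further: cells exposed to compound for 16 h before the caspase read.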 The essentials: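 Caspase 3/7 activation measured by Caspase-Glo 3/7 luminescence (20 min, room temperature) following 16 h exposure of mesangial cells (1000/well); AC50 from Hill-equation fit, normalized to DMSO and 100 uM tamoxifen.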
Experiment [10] can be described thus: Cellular Toxicity (caspase-3) SK-N-SH (AID 661). Put shortly:
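Caspase 3/7 activation was read by luminogenic substrate cleavage after 16 hour treatment of SK-N-SH cells. Signal was scaled between DMSO and 10 uM staurosporine, and concentration-response data were fitted with the Hill equation for AC50.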

Records with an inconclusive call do not appear. Active and inactive are the calls of the source. Unless noted, the call rests on the fitted dose curve; in most records, active means well fitted curve in the direction sought with a large enough effect; inconclusive means small, poorly fitted or top-dose-only effect, or another doubt; inactive means no such curve, though single readings can be large; an effect the other way counts as inactive or inconclusive.

Sequence of 3',5'-cyclic-AMP phosphodiesterase 4B (Homo sapiens) (Q07343 whole entry, looked up): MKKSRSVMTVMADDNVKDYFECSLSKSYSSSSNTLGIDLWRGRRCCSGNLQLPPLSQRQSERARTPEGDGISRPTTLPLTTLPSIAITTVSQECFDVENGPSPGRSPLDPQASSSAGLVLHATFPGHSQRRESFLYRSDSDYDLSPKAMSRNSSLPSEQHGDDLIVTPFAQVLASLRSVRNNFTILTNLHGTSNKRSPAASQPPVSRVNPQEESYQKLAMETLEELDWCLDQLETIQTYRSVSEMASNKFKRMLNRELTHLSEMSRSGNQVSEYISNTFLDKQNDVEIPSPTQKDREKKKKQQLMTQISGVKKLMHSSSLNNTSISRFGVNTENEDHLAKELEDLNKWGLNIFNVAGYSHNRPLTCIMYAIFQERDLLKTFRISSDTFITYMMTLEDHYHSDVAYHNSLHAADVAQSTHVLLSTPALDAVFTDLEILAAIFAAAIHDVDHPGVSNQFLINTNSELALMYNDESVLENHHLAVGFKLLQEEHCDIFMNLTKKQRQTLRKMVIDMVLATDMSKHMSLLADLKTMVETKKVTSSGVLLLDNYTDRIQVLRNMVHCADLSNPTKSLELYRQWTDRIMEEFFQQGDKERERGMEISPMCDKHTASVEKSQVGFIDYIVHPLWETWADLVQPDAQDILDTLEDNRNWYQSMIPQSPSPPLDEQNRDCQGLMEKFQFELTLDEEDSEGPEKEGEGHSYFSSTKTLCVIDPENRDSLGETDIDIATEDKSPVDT

On to `N#Cc1ccc(C(c2ccc(C#N)cc2)n2cncn2)cc1`, for which the call in experiment [1] was inactive.

`CNC[C@H](O)c1cccc(O)c1`: in experiment [1], the call was inactive.

Regarding `Cc1cc2c(C(C)C)c(O)c(O)c(C=O)c2c(O)c1-c1c(C)cc2c(C(C)C)c(O)c(O)c(C=O)c2c1O`, the molecule was classed as inactive in experiment [1].

For the molecule `CC(C)(Sc1ccc(CCN(CCCCC2CCCCC2)C(=O)NC2CCCCC2)cc1)C(=O)O`, the outcome in experiment [1] was inactive.

`O=c1[nH]cnc2[nH]ncc12`: the molecule was classed as inactive in experiment [2], in experiment [1], in [3], in [4], in experiment [5] and in experiment [6]. The outcome in [7], in experiment [8], in experiment [9] and in experiment [10] was inactive.

Take `Cn1cnc([N+](=O)[O-])c1Sc1ncnc2nc[nH]c12`: the outcome in experiment [1], in [3], in [4], in [5], in [6] and in [7] was inactive. Further, the outcome in experiment [8], in experiment [9] and in experiment [10] was inactive.

As for `Nc1nc2ccc(OC(F)(F)F)cc2s1`, in [1], the molecule was classed as inactive.

For `NCCc1ccc(O)c(O)c1`, in experiment [1], the molecule was called inactive.

On to `CCOC(=O)N1CCC(=C2c3ccc(Cl)cc3CCc3cccnc32)CC1`, for which the outcome in [1] was inactive.

Take `C1COC(NC(C2CC2)C2CC2)=N1`: in experiment [1], the molecule was classed as inactive.

In the case of `O=NN(CCCl)C(=O)NCCCl`, in [1], the outcome was inactive.

With `CN1CCN(CCCN2c3ccccc3Sc3ccc(C(F)(F)F)cc32)CC1`, the outcome in experiment [1] was inactive.

For `COc1ccc2nc(S(=O)Cc3ncc(C)c(OC)c3C)[nH]c2c1` (stereo not drawn), the molecule was classed as inactive in experiment [1].

On to `O=C1CCc2cc(OCCCCc3nnnn3C3CCCCC3)ccc2N1`, for which, in experiment [1], the molecule was classed as inactive.

Consider `NNCCc1ccccc1`, for which the outcome in experiment [1] was inactive.

Turning to `Cc1ccc2c(c1)C(=O)[C@@]1(O)CCN(c3ccccc3)C1=N2`, the result in [1] was inactive.

`NC(N)=NC(=O)c1nc(Cl)c(N)nc1N`: the molecule was classed as inactive in [2], in experiment [1], in experiment [3], in [4], in experiment [5] and in experiment [6]. The molecule was called inactive in experiment [7], in experiment [8], in experiment [9] and in experiment [10].

The values are drawn from PubChem BioAssay (NCATS).
